In PubChem BioAssay (NCI):
About 79,000 compounds went through this panel and 15% of them were active in at least one assay; those are over-represented in the sample as a whole. A number with no mark means an inactive call. Calls of active or inactive are those of the source. Rule as the data show it: active = growth inhibition above about 70%; inactive = the rest.

Key:
[1] = NCI Yeast Anticancer Drug Screen. Data for the rad50 strain (AID 155);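 also: 0% = growth of vehicle-only cultures of the same strain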; settings: S. cerevisiae rad50 strain growth inhibition, hits give high values
Summary of the method: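 DNA repair mutant yeast, compound exposure, growth read-out; inhibition is taken relative to vehicle.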

[2] = NCI Yeast Anticancer Drug Screen. Data for the mec2-1 strain (AID 157); settings: S. cerevisiae mec2-1 strain, hits give high values
Summary of the method: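 Yeast mec2-1 mutant treated with compound. Readout: growth inhibition vs vehicle controls.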

[3] = NCI Yeast Anticancer Drug Screen. Data for the sgs1 mgt1 strain (AID 161);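 also: 0% = growth of cultures given vehicle only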; settings: S. cerevisiae sgs1 mgt1 strain, hits give high values
Summary of the method: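 Read-out: growth inhibition vs vehicle controls. Cells: mutant yeast strain deficient in DNA damage repair.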

[4] = NCI Yeast Anticancer Drug Screen. Data for the cln2 rad14 strain (AID 165);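 also: 0% = growth equal to vehicle treated cultures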; settings: S. cerevisiae cln2 rad14 strain, hits give high values
Summary of the method: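 cln2 rad14 yeast strain; compound exposure; growth inhibition read vs vehicle controls.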

[5] = NCI Yeast Anticancer Drug Screen. Data for the bub3 strain (AID 167); settings: S. cerevisiae bub3 mutant strain, hits give high values
Summary of the method: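 In this screen, a yeast mutant lacking normal mitotic checkpoint function is challenged with compound. Relative growth versus vehicle gives the inhibition value.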

[6] = NCI Yeast Anticancer Drug Screen. Data for the mlh1 rad18 strain (AID 175); settings: S. cerevisiae mlh1 rad18 strain growth inhibition, hits give high values
Summary of the method: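 Yeast w/ defined DNA-repair lesions; compound exposure; growth vs vehicle controls → % inhibition.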

[7] = at 5.0 µM (retest, dose inferred, filed as 0.5)
[8] = at 50.0 µM (retest, dose inferred, filed as 5.0)

| SMILES | growth inhibition [1, 7] | growth inhibition [1, 8] | growth inhibition ([1]; at 50.0 µM) | growth inhibition [2, 7] | growth inhibition [2, 8] | growth inhibition ([2]; at 50.0 µM) | growth inhibition [3, 7] | growth inhibition [3, 8] | growth inhibition ([3]; at 50.0 µM) | growth inhibition [4, 7] | growth inhibition [4, 8] | growth inhibition ([4]; at 50.0 µM) | growth inhibition [5, 7] | growth inhibition [5, 8] | growth inhibition ([5]; at 50.0 µM) | growth inhibition [6, 7] | growth inhibition [6, 8] | growth inhibition ([6]; at 50.0 µM) |
| --- | --- | --- | --- | --- | --- | --- | --- | --- | --- | --- | --- | --- | --- | --- | --- | --- | --- | --- |
| C=CCSc1nc2ccccc2c(=O)n1Cc1ccco1 | 50% | 59% | -7.25% | 25% | 36% | -12.2% | 33% | 59% | 22.4% | 27% | 26% | -54.2% | 45% | 77% (active) | 19.4% | 43% | 64% | 46.5% |
| O=[N+]([O-])c1ccccc1NC1CCN(CCCC2(c3ccc(F)cc3)OCCO2)CC1 | 11% | 96% (active) | 99% (active) | 7% | 94% (active) | 98% (active) | 16% | 99% (active) | 98.6% (active) | 9% | 94% (active) | 93.3% (active) | 10% | 97% (active) | 41.4% | 11% | 94% (active) | 98.7% (active) |
| O=C(/C=C/c1ccccc1)CCN1CCC2CCC(C2)C1 (stereo not given) | 2% | 55% | 62.9% | 9% | 82% (active) | 93% (active) | 15% | 54% | 76.1% (active) | 11% | 58% | 27.6% | 3% | 79% (active) | 46.9% | 8% | 81% (active) | 79.5% (active) |
| OC(Cc1cccnc1)(c1ccccc1)c1ccc(Cl)cc1 (stereo not given) | -7% | 69% | 97.5% (active) | -3% | 80% (active) | 98% (active) | 6% | 79% (active) | 97.3% (active) | -1% | 64% | 94.2% (active) | -3% | 77% (active) | 97.2% (active) | -5% | 71% (active) | 98% (active) |
| CC#CCCCCOC(=O)c1cc([N+](=O)[O-])cc([N+](=O)[O-])c1 | 97% (active) | 99% (active) | 99.5% (active) | 99% (active) | 100% (active) | 99.6% (active) | 98% (active) | 99% (active) | 99.6% (active) | 90% (active) | 99% (active) | 99.4% (active) | 98% (active) | 99% (active) | 99.7% (active) | 98% (active) | 99% (active) | 99.4% (active) |
| CC(C)(CC(=O)NNc1ccccc1)C(=O)O | 7% | 72% (active) | 57.6% | 4% | 61% | 20.2% | 14% | 60% | 72% (active) | 19% | 82% (active) | 79.2% (active) | 22% | 94% (active) | 89.5% (active) | 32% | 95% (active) | 85.8% (active) |
| O=C1CSC(c2ccc([N+](=O)[O-])cc2)N1c1ccc(-c2ccc(-n3c(-c4ccccc4)nc4ccccc4c3=O)cc2)cc1 (stereo not given) | -1% | 91% (active) | 85.2% (active) | 13% | 79% (active) | 84.4% (active) | 14% | 93% (active) | 94% (active) | 31% | 75% (active) | 72.5% (active) | -14% | 95% (active) | 95.2% (active) | 19% | 96% (active) | 94.8% (active) |
| O=C1CCC(Cc2ccc(I)cc2)C(=O)N1 (stereo not given) | -5% | 3% | -2.9% | 1% | 6% | -12.7% | -11% | 68% | 66.3% | -5% | 7% | -63.8% | -6% | -5% | -54.2% | -6% | 1% | -4.6% |
| OC(c1ccccc1)c1cccc2ccccc12 (stereo not given) | -1% | 47% | 91.3% (active) | -5% | 14% | 67.3% | 20% | 25% | -1.85% | -8% | 18% | 44.8% | -1% | 30% | 67% | -1% | 25% | 43.1% |
| Cc1ccc(S(=O)(=O)N/N=C/c2oc(-c3cccc([N+](=O)[O-])c3)c(-c3cccc([N+](=O)[O-])c3)c2[N+](=O)[O-])cc1 | 56% | 56% | 86.7% (active) | 17% | 17% | 92.7% (active) | 50% | 50% | 92.1% (active) | 27% | 27% | 91.7% (active) | 31% | 31% | 87.9% (active) | 57% | 57% | 89.7% (active) |
